Measured values as given in PubChem BioAssay (Tox21).
Values joined by “and” are separate entries in the source; they are usually repeats but may differ in a detail not shown here. Equal values may be shown once. Results filed as inconclusive are left out. Where a structure was tested more than once in an assay, its records may differ in their call. Active and inactive are the calls of the source. Unless noted, calls follow the shape of the dose curve; as a rule, active = well fitted curve in the direction sought with a large enough effect in the repeat runs; inconclusive = weak or mixed curves; inactive = no such curve, though single readings can be large; an effect the other way counts as inactive or inconclusive.

What was measured:
[1] = Caspase-3/7 induction in HepG2 cells by small molecules, qHTS cell viability counter screen (AID 1346981); also: series mostly up to about 92 µM; nearly all actives have a fitted effect of over 30% in size
In short: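 After a 5-hr attachment period at 37 C and 5% CO2, wild-type HepG2 cells received compounds in DMSO. Sixteen hours later CellTiter-Fluor was dispensed and the fluorescent signal quantified after a further hour.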

[2] = molecular target: Nuclear receptor subfamily 1 group I member 2 (Homo sapiens) (UniProt O75469); assay: Human pregnane X receptor (PXR) small molecule agonists, qHTS assay (AID 1346982); also: nearly all actives have a fitted effect of over 35% in size; also: potency is read from the fitted curve at half-maximal effect
In short: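 Tox21 qHTS; PXR-Luc HepG2; compounds pinned from DMSO; 24 hr, 37 C; ONE-Glo luciferase detection, 30 min room temperature.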

[3] = molecular target: Nuclear receptor subfamily 1 group I member 2 (Rattus norvegicus) (UniProt Q9R1A7); assay: Rat pregnane X receptor (rPXR) activation by small molecules, qHTS assay (AID 1346983); details: rPXR luciferase reporter cells, One-Glo luminescence, 24 h; stronger effect = higher value; also: nearly all actives have a fitted effect of over 20% in size
In short: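 Cell-based rPXR activation assay: rPXR cells, 2,000 per well, rested 5hr at 37 C, then exposed to compounds in DMSO for 24 hr at 37 C. Luciferase activity read by One-Glo luminescence after 30 min at room temperature.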

[4] = molecular target: Nuclear receptor subfamily 1 group I member 2 (Homo sapiens) (UniProt O75469); assay: CYP3A4 induction through human pregnane X receptor (PXR) by small molecules, qHTS assay (AID 1346984); also: nearly all actives have a fitted effect of over 40% in size
In short: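 Cells (DPX-2; HepG2 with PXR element plus CYP3A4-promoter luciferase) settled 5hr, then were treated 24hr at 37C. A 3hr, 3uM-final Luciferin-IPA step preceded luminescence measurement with One-Glo.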

[5] = molecular target: Nuclear receptor subfamily 1 group I member 2 (Homo sapiens) (UniProt O75469); assay: Human pregnane X receptor (PXR) activation by small molecules, qHTS assay (AID 1346985); also: nearly all actives have a fitted effect of over 40% in size; also: potency is read from the fitted curve at half-maximal effect
In short: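 DPX-2 cells (HepG2 co-transfected with a PXR response element and a CYP3A4-promoter luciferase construct) were seeded at 2,000 per well, rested 5 hr at 37C, then exposed to DMSO-dissolved compounds for 24 hr. Activation was read as luciferase luminescence.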

[6] = molecular target: Acetylcholinesterase (Homo sapiens) (UniProt P22303); assay: Acetylcholinesterase (AChE) small molecule antagonists: colormetric cell-based qHTS assay (AID 1347395; calls by dose curve; also: nearly all actives have a fitted effect of over 30% in size; also: potency is read from the fitted curve at half-maximal effect)
In short: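 SH-SY5Y cells attached overnight, exposed to compound 30 min at 37 C, then given DTNB/acetylthiocholine; after 90 min at 37 C, colorimetric thiocholine read gives cellular AChE activity.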

[7] = molecular target: Acetylcholinesterase (Homo sapiens) (UniProt P22303); assay: Acetylcholinesterase (AChE) small molecule antagonists: fluorescence cell-based qHTS assay (AID 1347398; calls by dose curve; also: nearly all actives have a fitted effect of over 50% in size; also: potency is read from the fitted curve at half-maximal effect); details: Potency: AChE activity
In short: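 SH-SY5Y, 2,000 cells/well, attached overnight; cmpd 30 min 37 C; acetylthiocholine/Thiolite Green cocktail 40 min RT; fluorescence Ex/Em 490/520 nm.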

[8] = molecular target: Acetylcholinesterase (Homo sapiens) (UniProt P22303); assay: Acetylcholinesterase (AChE) small molecule antagonists: enzyme-based qHTS assay with human liver microsomes (AID 1347399; calls by dose curve; also: nearly all actives have a fitted effect of over 60% in size; also: potency is read from the fitted curve at half-maximal effect); details: Potency: qHTS inhibition
In short: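 Recombinant human AChE (50 mU/mL in the enzyme mix) and human liver microsomes (0.25 mg/mL final) were preincubated with compound and NADPH (0.25 mg/mL final) for 30 min at 37 C. Acetylthiocholine/DTNB was then added; thiocholine was read colorimetrically after 10 min at room temperature.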

[9] = molecular target: Cytochrome P450 2D6 (Homo sapiens) (UniProt P10635); assay: Cytochrome P450 Family 2 Subfamily D Member 6 (CYP2D6) small molecule antagonists: luciferase reporter qHTS assay (AID 1671196); also: nearly all actives have a fitted effect of over 50% in size; also: potency is read from the fitted curve at half-maximal effect; as to activity change, negative = inhibition: series mostly up to about 120 µM
In short: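 Room-temperature luminescent CYP2D6 activity assay: compound preincubated 10 min with enzyme–substrate mix, NADPH-initiated reaction 1 h, detection reagent 20 min before reading.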

[10] = molecular target: Cytochrome P450 2C19 (Homo sapiens) (UniProt P33261); assay: Cytochrome P450 Family 2 Subfamily C Member 19 (CYP2C19) small molecule antagonists: luciferase reporter qHTS assay (AID 1671197); also: nearly all actives have a fitted effect of over 65% in size; also: potency is read from the fitted curve at half-maximal effect; as to activity change, negative = inhibition: series mostly up to about 120 µM
In short: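 Compounds were tested on CYP2C19 activity via proluciferin conversion to luciferin. The 37C, 1 h reaction followed NADPH addition; detection reagent stopped it.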

[11] = molecular target: Cytochrome P450 2C9 (Homo sapiens) (UniProt P11712); assay: Cytochrome P450 Family 2 Subfamily C Member 9 (CYP2C9) small molecule antagonists: luciferase reporter qHTS assay (AID 1671198); also: nearly all actives have a fitted effect of over 50% in size; also: potency is read from the fitted curve at half-maximal effect; as to activity change, negative = inhibition: series mostly up to about 120 µM
In short: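 P450-Glo proluciferin substrate with CYP2C9 enzyme; 10 min RT preincubation, then NADPH regeneration 1 h at 37C; luciferin detection reagent 20 min RT, luminescence in relative luminescence units.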

[12] = molecular target: Cytochrome P450 1A2 (Homo sapiens) (UniProt P05177); assay: Cytochrome P450 Family 1 Subfamily A Member 2 (CYP1A2) small molecule antagonists: luciferase reporter qHTS assay (AID 1671199); also: nearly all actives have a fitted effect of over 50% in size; also: potency is read from the fitted curve at half-maximal effect; as to activity change, negative = inhibition: series mostly up to about 120 µM
In short: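 Room-temperature CYP1A2 reaction with proluciferin substrate: compounds added from DMSO, 10 min preincubation, NADPH regeneration for 1 h. Luciferin detection reagent then added; luminescence recorded as RLU.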

[13] = molecular target: Voltage-gated inwardly rectifying potassium channel KCNH2 (Homo sapiens) (UniProt Q12809); assay: Human Ether-a-go-go-Related Gene (hERG) channel small molecule antagonists: fluorescence cell-based qHTS assay (AID 1671200); also: nearly all actives have a fitted effect of over 50% in size; also: potency is read from the fitted curve at half-maximal effect;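 as to activity change, negative = inhibition: hERG-expressing U2OS cells given a thallium stimulus after FluxOR II dye loading; series mostly up to about 77 µM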
In short: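 hERG-U2OS cells plated overnight at 37 C, loaded with FluxOR II dye 1 h at RT in dark; after 10 min, thallium stimulus added. Fluorescence (480/540 nm) read kinetically for 2 min at 1 s intervals.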

[14] = molecular target: Cytochrome P450 3A4 (Homo sapiens) (UniProt P08684); assay: Cytochrome P450 Family 3 Subfamily A Member 4 (CYP3A4) small molecule antagonists: luciferase reporter qHTS assay (AID 1671201); also: nearly all actives have a fitted effect of over 50% in size; also: potency is read from the fitted curve at half-maximal effect; as to activity change, negative = inhibition: series mostly up to about 120 µM
In short: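 P450-Glo CYP3A4 luminescent assay: compounds preincubated 10 min at room temperature with enzyme and proluciferin substrate, NADPH regeneration added, 1 h room-temperature reaction, stopped with luciferin detection reagent; luminescence read after 20 min. Ketoconazole positive control.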

[15] = molecular target: Acetylcholinesterase (Homo sapiens) (UniProt P22303); assay: Acetylcholinesterase (AChE) small molecule antagonists: enzyme-based qHTS assay (AID 1347397; calls by dose curve; also: nearly all actives have a fitted effect of over 55% in size); details: Potency: AChE enzyme activity inhibition
In short: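 Colorimetric DTNB read-out of thiocholine released from acetylthiocholine by recombinant human AChE (50 mU/mL as dispensed). Compounds were preincubated 30 min at RT before substrate/DTNB addition, with a 10 min RT reaction.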
% is scaled to controls: 0 for no effect and ±100 for the full control effect.

Chain of Cytochrome P450 2C9 (Homo sapiens) (P11712 whole entry, looked up): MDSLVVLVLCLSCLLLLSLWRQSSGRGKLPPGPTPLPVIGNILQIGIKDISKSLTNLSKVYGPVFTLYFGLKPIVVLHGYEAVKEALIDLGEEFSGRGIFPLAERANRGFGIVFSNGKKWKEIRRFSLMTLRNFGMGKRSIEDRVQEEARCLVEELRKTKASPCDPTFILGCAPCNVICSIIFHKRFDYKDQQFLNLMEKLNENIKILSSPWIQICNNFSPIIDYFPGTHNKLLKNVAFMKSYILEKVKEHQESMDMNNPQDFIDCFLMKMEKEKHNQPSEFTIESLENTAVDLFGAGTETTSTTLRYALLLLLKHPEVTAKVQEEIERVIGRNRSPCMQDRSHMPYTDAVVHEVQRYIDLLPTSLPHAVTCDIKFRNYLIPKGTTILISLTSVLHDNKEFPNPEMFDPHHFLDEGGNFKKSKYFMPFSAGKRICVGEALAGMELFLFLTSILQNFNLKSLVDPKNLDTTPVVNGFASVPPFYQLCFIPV
Chain of Nuclear receptor subfamily 1 group I member 2 (Homo sapiens) (O75469 whole entry, looked up): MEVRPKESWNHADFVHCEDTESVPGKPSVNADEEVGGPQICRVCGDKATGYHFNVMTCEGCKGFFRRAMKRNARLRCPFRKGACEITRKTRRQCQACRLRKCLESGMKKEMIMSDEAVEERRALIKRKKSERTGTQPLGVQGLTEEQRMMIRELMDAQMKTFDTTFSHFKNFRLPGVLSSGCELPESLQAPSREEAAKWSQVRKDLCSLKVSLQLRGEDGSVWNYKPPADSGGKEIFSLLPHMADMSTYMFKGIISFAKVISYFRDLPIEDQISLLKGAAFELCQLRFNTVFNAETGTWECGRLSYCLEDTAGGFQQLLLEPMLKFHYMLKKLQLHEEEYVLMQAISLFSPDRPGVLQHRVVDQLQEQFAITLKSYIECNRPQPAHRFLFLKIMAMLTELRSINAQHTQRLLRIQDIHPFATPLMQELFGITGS
Chain of Nuclear receptor subfamily 1 group I member 2 (Rattus norvegicus) (Q9R1A7 whole entry, looked up): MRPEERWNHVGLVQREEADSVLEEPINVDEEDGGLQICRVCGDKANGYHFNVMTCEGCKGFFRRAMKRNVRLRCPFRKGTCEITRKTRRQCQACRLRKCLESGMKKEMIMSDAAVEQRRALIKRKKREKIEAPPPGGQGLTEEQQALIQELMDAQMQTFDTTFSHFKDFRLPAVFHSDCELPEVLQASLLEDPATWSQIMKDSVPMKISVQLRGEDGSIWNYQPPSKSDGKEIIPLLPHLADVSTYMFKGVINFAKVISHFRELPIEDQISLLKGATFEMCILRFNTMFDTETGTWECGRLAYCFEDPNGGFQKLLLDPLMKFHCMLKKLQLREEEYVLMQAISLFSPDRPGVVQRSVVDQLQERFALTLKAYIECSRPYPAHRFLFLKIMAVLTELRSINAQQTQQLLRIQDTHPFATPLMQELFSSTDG
Chain of Cytochrome P450 2C19 (Homo sapiens) (P33261 whole entry, looked up): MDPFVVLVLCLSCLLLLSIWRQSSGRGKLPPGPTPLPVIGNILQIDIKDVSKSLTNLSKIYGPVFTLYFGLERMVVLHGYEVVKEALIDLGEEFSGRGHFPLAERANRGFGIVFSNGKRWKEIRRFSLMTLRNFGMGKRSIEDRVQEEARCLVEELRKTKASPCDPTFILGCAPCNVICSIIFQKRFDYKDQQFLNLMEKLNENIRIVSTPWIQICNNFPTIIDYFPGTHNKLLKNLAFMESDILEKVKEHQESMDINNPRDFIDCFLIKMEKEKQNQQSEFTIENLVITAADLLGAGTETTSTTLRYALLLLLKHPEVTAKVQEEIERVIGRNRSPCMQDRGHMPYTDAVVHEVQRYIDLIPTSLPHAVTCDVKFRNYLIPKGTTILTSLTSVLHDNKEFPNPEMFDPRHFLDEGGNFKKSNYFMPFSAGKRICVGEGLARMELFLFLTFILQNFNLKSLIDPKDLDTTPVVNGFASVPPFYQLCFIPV
Chain of Voltage-gated inwardly rectifying potassium channel KCNH2 (Homo sapiens) (Q12809 whole entry, looked up): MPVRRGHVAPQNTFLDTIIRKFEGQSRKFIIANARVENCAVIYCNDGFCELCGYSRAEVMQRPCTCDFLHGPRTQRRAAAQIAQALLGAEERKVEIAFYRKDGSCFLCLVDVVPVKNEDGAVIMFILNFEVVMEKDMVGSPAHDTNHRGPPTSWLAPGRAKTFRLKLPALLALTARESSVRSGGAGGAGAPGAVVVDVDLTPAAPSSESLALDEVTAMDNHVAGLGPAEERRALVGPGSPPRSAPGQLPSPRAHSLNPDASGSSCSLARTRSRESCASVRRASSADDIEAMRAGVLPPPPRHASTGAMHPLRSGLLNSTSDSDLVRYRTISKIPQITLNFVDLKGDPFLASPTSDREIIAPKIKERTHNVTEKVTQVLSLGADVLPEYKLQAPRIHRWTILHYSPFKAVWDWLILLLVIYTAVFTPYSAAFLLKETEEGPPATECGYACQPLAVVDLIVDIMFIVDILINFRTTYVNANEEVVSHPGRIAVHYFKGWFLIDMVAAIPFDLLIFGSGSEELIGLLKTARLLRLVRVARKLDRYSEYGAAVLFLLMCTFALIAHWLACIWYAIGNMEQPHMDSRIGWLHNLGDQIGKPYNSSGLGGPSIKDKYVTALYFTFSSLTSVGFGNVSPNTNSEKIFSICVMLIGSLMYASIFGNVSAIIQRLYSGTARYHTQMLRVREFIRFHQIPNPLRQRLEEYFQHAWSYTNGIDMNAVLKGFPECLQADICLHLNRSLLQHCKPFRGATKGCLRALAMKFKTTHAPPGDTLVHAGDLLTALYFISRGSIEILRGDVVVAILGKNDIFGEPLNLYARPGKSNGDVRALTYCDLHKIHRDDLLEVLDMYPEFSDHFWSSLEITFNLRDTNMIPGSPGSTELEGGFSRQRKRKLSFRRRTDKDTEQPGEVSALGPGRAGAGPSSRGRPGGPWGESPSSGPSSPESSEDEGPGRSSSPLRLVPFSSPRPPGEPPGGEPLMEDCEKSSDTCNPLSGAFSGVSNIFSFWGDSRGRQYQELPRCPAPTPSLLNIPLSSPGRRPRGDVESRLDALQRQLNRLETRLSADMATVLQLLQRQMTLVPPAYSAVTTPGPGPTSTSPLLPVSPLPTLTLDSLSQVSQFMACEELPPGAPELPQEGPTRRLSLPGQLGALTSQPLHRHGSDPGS
Chain of Cytochrome P450 2D6 (Homo sapiens) (P10635 whole entry, looked up): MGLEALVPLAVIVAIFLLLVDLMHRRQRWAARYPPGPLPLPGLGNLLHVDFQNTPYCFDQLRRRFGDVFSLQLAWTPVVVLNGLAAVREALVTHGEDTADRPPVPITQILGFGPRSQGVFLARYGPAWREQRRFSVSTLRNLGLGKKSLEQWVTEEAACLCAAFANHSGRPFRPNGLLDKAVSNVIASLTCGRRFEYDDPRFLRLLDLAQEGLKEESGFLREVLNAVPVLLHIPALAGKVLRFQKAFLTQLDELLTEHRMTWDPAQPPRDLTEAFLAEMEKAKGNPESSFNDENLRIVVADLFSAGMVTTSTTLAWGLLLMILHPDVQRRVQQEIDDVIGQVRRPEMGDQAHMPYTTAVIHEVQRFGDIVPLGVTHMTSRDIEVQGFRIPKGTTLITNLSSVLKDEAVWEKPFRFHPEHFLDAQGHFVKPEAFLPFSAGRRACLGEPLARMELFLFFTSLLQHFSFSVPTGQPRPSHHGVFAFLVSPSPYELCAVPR
Chain of Cytochrome P450 1A2 (Homo sapiens) (P05177 whole entry, looked up): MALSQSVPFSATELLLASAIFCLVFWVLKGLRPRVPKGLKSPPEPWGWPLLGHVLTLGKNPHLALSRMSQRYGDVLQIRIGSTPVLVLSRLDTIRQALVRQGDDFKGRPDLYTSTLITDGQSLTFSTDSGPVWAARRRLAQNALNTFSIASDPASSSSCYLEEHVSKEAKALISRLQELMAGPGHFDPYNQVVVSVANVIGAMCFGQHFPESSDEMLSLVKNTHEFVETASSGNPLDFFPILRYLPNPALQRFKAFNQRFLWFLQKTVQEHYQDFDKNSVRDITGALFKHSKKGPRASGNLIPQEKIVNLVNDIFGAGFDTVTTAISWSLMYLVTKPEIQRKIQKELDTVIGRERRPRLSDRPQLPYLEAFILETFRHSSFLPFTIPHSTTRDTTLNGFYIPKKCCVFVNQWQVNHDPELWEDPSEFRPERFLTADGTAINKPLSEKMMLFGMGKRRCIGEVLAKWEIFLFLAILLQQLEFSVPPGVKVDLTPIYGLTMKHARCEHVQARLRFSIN
Chain of Acetylcholinesterase (Homo sapiens) (P22303 whole entry, looked up): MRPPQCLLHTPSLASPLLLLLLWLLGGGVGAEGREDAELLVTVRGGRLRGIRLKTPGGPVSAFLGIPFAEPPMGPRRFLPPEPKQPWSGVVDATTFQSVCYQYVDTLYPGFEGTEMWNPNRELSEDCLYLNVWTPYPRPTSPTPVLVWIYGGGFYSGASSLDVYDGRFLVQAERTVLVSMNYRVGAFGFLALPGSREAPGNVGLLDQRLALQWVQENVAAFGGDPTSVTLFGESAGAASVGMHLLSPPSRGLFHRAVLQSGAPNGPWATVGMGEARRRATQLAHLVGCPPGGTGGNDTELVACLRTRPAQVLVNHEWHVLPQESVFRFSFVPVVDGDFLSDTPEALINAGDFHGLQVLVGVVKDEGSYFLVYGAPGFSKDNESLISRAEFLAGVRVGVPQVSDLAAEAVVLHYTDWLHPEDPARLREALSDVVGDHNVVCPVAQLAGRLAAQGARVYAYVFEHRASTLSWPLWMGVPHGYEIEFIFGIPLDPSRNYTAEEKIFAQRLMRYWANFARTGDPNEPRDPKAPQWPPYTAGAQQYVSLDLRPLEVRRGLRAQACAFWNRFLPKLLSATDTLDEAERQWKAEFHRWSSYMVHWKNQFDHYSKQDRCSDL

CC(C)=C[C@@H]1[C@@H](C(=O)OCc2coc(Cc3ccccc3)c2)C1(C)C
active: Potency [2] 13.7 µM | Potency [5] 22.4 µM | Potency [10] 10 µM and 4.36 µM | Potency [11] 1.42 µM and 5.49 µM | Potency [12] 27.5 µM
inactive: Potency [1] | max activation [3] 12.4% | outcome [4] | Potency [6] | Potency [7] | Potency [8] | Potency [9] | Potency [13] | Potency [14]

Clc1cccc(Cl)c1Cl
inactive: Potency [1] | Potency [2] | Potency [6] | Potency [15] | Potency [7] | Potency [8] | Potency [9] | Potency [11] | Potency [12] | Potency [13] | Potency [14]
35.2 µM (active) and inactive: Potency [10]

CCOC(=O)c1ccccc1C(=O)OCC
active: Potency [12] 3.22 µM and 3.17 µM
inactive: Potency [1] | Potency [2] | max activation [3] -0.77% | outcome [4] | Potency [5] | Potency [6] | Potency [8] | Potency [9] | Potency [13] | Potency [14]

COc1ccc2c3c1O[C@H]1[C@@H](O)C=C[C@H]4[C@@H](C2)N(C)CC[C@@]341
inactive: Potency [1] | Potency [2] | Potency [6] | Potency [15] | Potency [7] | Potency [8] | Potency [10] | Potency [11] | Potency [12] | Potency [13] | Potency [14]

C[C@]12CC[C@H]3[C@@H](CC[C@@]45O[C@@H]4C(O)=C(C#N)C[C@]35C)[C@@H]1CC[C@@H]2O
inactive: Potency [1] | Potency [2] | max activation [3] -0.29% | outcome [4] | Potency [5] | Potency [6] | Potency [15] | Potency [7] | Potency [8] | Potency [9] | Potency [10] | Potency [11] | Potency [12] | Potency [13] | Potency [14]

COC(=O)NS(=O)(=O)c1ccc(N)cc1
inactive: Potency [1] | Potency [2] | Potency [6] | Potency [15] | Potency [7] | Potency [8] | Potency [9] | Potency [12] | Potency [13] | Potency [14]
71.3 µM (active) and inactive: Potency [10]

CC(=O)C=C(C)C
inactive: Potency [1] | Potency [2] | Potency [6] | Potency [15] | Potency [7] | Potency [8] | Potency [9] | Potency [10] | Potency [11] | Potency [12] | Potency [13] | Potency [14]

CON(C)C(=O)Nc1ccc(Cl)c(Cl)c1
active: Potency [2] 61.4 µM and 54.5 µM | Potency [10] 16 µM and 39.9 µM | Potency [11] 40.1 µM and 39.9 µM | Potency [12] 1.42 µM and 3.17 µM
inactive: Potency [1] | Potency [6] | Potency [15] | Potency [7] | Potency [8] | Potency [9] | Potency [13] | Potency [14]

O=[N+]([O-])c1ccc(Oc2ccc(Cl)cc2Cl)cc1
63.6 µM (active) and inactive: Potency [6]
inactive: Potency [1] | Potency [15] | Potency [7] | Potency [8] | Potency [14]
54.8 µM (active) and inactive: Potency [2]
active: Potency [9] 22.6 µM | Potency [10] 5.67 µM and 5.64 µM | Potency [11] 28.4 µM and 31.7 µM | Potency [12] 31.9 µM and 22.4 µM | Potency [13] 19.5 µM

Clc1ccccc1Cl
inactive: Potency [1] | Potency [2] | max activation [3] -2.27% | outcome [4] | Potency [5] | Potency [6] | Potency [15] | Potency [7] | Potency [8] | Potency [9] | Potency [10] | Potency [11] | Potency [12] | Potency [13] | Potency [14]

CCOP(=S)(OCC)Oc1cnc2ccccc2n1
inactive and 30.6 µM (active): Potency [2]
inactive and 1 µM (active): Potency [8]
inactive and 2.24 µM (active): Potency [12]
inactive and 448 nM (active): Potency [10]
inactive and 1.12 µM (active): Potency [11]
active: Potency [9] 35.6 µM
inactive and 35.6 µM (active): Potency [6] | Potency [7]
inactive and 6.33 µM (active): Potency [14]
inactive: Potency [1] | Potency [15] | Potency [13]

CN1C(=O)CN=C(c2ccccc2)c2cc(Cl)ccc21
inactive: Potency [1]

Nc1ccc(Oc2ccc(N)cc2)cc1
18.1 µM (active) and inactive: Potency [14]
inactive: Potency [1] | Potency [6] | Potency [15] | Potency [8] | Potency [12] | Potency [13]
active: Potency [2] 62 µM | Potency [9] 36.1 µM and 31.7 µM | Potency [10] 18.1 µM and 20 µM | Potency [11] 14.4 µM and 8.94 µM

C=C(C)CCl
inactive: Potency [1] | Potency [2] | Potency [6] | Potency [15] | Potency [8] | Potency [9] | activity change, negative = inhibition [10] 3.29% [at 10.5 µM] | Potency [11] | activity change, negative = inhibition [12] -9.56% [at 10.5 µM] | Potency [13] | Potency [14]

O=NN1CCCCCCC1
inactive: Potency [1] | Potency [2] | Potency [6] | Potency [15] | Potency [7] | Potency [8] | Potency [9] | Potency [10] | Potency [11] | Potency [12] | Potency [13] | Potency [14]

CCCCOC(=O)c1ccccc1C(=O)OCCCC
active: Potency [10] 5.64 µM and 3.99 µM | Potency [11] 35.6 µM | Potency [12] 5.03 µM and 8.94 µM
inactive: Potency [1] | Potency [2] | Potency [6] | Potency [15] | Potency [7] | Potency [8] | Potency [9] | Potency [13] | Potency [14]
